Pf growth 96h – inhibits malaria parasite growth, 96 h; hit rate 6.9% among 320,000; Potency, µM (doses to about 28.7 µM), inactives show at the highest dose activity change, negative = inhibition, usual class: inhibitors; P. falciparum luciferase reporter growth, 96 h; AID 504834; further: potency means the concentration at half of the fitted maximal effect; on the % scale 0 is the no-effect control and ±100 the full control effect
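Readout is luminescence from an integrated firefly luciferase in P. falciparum. Red cells, 2% hematocrit and 0.05% parasitemia final, were cultured with compound through two parasite generations (96 hours) at 37 C, 5% CO2.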
Pf growth 48h – inhibits P. falciparum growth in the first generation, 48 h | hit rate 5.9% among 310,000 | AID 504832 | Potency, µM (doses to about 28.7 µM), for the others: at the highest dose activity change, negative = inhibition, most hits filed as inhibitors | P. falciparum luciferase growth in erythrocytes, 48 h; further: potency means the concentration at half of the fitted maximal effect; on the % scale 0 is the no-effect control and ±100 the full control effect
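Read-out is firefly luciferase luminescence from an integrated reporter in P. falciparum, so falling signal marks reduced parasite growth. Infected erythrocytes were at 2% hematocrit and 0.1% parasitemia (final) in Albumax-supplemented RPMI 1640.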
Shiga toxin inh – inhibitors of Shiga toxin in Vero cells; Vero cells, Shiga toxin protein synthesis inhibition reporter; AID 2315; inhibition, % at 38.7 µM; hit rate 9.2% among 290,000; in the data active means inhibition mostly above about 28%, no sharp cut-off; inactive means mostly below about 43%; further: 0% is about no effect
NS1 inh – blocks influenza NS1 protein function; AID 2326; hit rate 0.4% among 270,000; Potency, µM (highest dose often 46.1 µM), for inactives: at the top dose activity, positive = more growth; calls by dose curve; further: potency means the concentration at half of the fitted maximal effect; actives are rising curves; nearly all actives have a fitted effect of over 50% in size
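Read-out: OD600 growth recovery of NS1-expressing budding yeast. Cells grown overnight at 30C in -URA glucose medium, washed, resuspended and diluted 1:100 in 2% galactose assay medium, pH 6.0. Same strain lacking NS1 served as positive control.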
Sm TGR inh – inhibitors of Schistosoma mansoni thioredoxin glutathione reductase; Potency, µM (top dose mostly 114 µM), for inactives: at the top dose activity change, negative = inhibition, hits mostly inhibitors; purified TGR, DTNB reduction, TNB absorbance 405 nm; Q962Y6; hit rate 3% among 360,000; further: potency means the concentration at half of the fitted maximal effect; on the % scale 0 is the no-effect control and ±100 the full control effect; nearly all actives have a fitted effect of over 60% in size
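Kinetic colorimetric format: TGR-catalysed, NADPH-driven DTNB reduction monitored via TNB absorbance. Enzyme dispensed at 20 nM; compound exposure 15 min at room temperature before reaction start.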
Cycloheximide cs – counter-screen hit for Shiga toxin inhibitors, cycloheximide. hit rate 12% among 300,000. max response, %. cell reporter, cycloheximide protein synthesis inhibition counterscreen. AID 2314; in the data active means max response mostly above about 13%, no sharp cut-off; inactive means mostly below about 14%; further: read at 38.3 µM for the half of the compounds with a filed dose; 0% is about no effect
Starred values were filed as active, the others as inactive; ? = inconclusive; nt = no result given; [ ] = another dose, or the depositor's remark. Hits are enriched below; roughly 21% of the tested compounds scored in any of these assays. Unless noted, the call rests on the fitted dose curve; in most records, active means well fitted curve in the direction sought with a large enough effect; inconclusive means small, poorly fitted or top-dose-only effect, or another doubt; inactive means no such curve, though single readings can be large; an effect the other way counts as inactive or inconclusive.

SMILES	Pf growth 96h	Pf growth 48h	Shiga toxin inh	NS1 inh	Sm TGR inh	Cycloheximide cs
CC1CCN(c2ccc(-c3nc(-c4ccccc4)no3)cc2[N+](=O)[O-])CC1	nt	nt	82*	nt	-12%	44*
O=C(Nc1cccc2ccccc12)NC1Cc2ccccc2C1	?	32%	23	1%	104%	4
CCCCNC(=O)C1CCC(CNS(=O)(=O)c2ccc(C)cc2)CC1 (centres undefined)	53%	-16%	11	nt	-2%	-2
O=S(=O)(NCCOCC(F)(F)F)c1ccc2oc3ccccc3c2c1	0%	12µM*	-12	-35%	-25%	7
Clc1ccc(N2CCN(/N=C/c3cccnc3)CC2)cc1	13%	?	-9	10%	10%	-3
CCCN(CCC)CCCNC(=O)c1cc2c(=O)n(C)c3ccccc3c2s1	nt	nt	nt	nt	10µM*	nt
Cn1cnc2cc(NCc3ccccc3Cl)ccc21	117%	83%	105*	-7%	0%	39*
CCCC(=O)Nc1ccc2c(c1)nc1n2CCOC1	1%[5.75 µM]	11%	27	5%	0%	-2
O=C(NCCc1ccc2c(c1)OCCO2)c1ccccn1	223%	165%	78*	-10%	3%	42*
COc1cc(OC)cc(-c2c(-c3ccc(F)cc3)c3cc(-c4ccc5[nH]ccc5c4)ccc3n2C)c1	1.7µM*	5.2µM*	nt	nt	-3%	nt
Nc1nc(-c2cc3ccccc3o2)cs1	86%	225%	98*	-43%	-13%	33*
Cc1cccc(OCC(=O)Nc2cc(C)c(C)cc2O)c1	-19%	3.7µM*	30	-39%	0%	10
O=C(c1ccc2c(c1)OCCCO2)c1cccs1	44%	435%	44*	-60%	-25%	31*
COCCn1c(SCC(=O)Nc2cc(C)cc(C)c2)nnc1C(C)C	39%	-5%	-4	-4%	5%	0
Cc1cc(C)n(-c2nc3ccccc3nc2N2CCN(C(=O)c3ccc(F)cc3)CC2)n1	nt	?	-10	-26%	-16%	-5
Cc1ccc(NC(=O)CN2C(=O)C(c3ccccc3)=NC23CCCCC3)cc1C	nt	nt	nt	nt	-2%	nt
Cc1ccc(C(=O)OCC(=O)Nc2ccc3c(c2)OCO3)o1	82%	102%	24	1%	-23%	21
Cc1ccc(/C=C/C(=O)NCc2cccs2)c(C)c1	?	70%	53*	-8%	17%	37*
CCN(CC)c1ccc2cc(-c3nc(-c4ccccc4F)no3)c(=O)oc2c1	nt	nt	nt	nt	1%	nt
CN(C)Cc1c(O)ccc2occ(C(=O)c3ccc(F)cc3)c12	152%	-9%	6	-10%	-2%	3
O=c1c(C(c2ccccc2)c2c(O)nc3n(c2=O)CCCS3)c(O)nc2n1CCCS2	-13%	11%	-13	nt	4.5µM*	6
CN1CCN(C=Nc2nc3ccccc3nc2N2CCCC2)CC1	7%	-8%	9	0%	32µM*	8
O=C(O)CCSc1nc2ccccc2s1	1%	-24%	-8	0%	-3%	-8
CC/C(=N/Nc1ccccc1)c1cnnc(-c2ccccc2)n1	0.1µM*	0.13µM*	12	-6%	-15%	4
O=C(N/N=C/c1cc(Br)ccc1O)c1ccncc1	1.7µM*	2.6µM*	-3	-73%	-1%	8
COC(=O)Nc1ccc(OCc2ccccc2)cc1	0%	151%	72*	-40%	8%	60*
Clc1cccc(-c2nc(NCCCN3CCOCC3)c3ccccc3n2)c1	?	?	38	0%	-1%	5
COc1ccc(CCNC(=O)c2ccc(CN3CCOCC3)cc2)cc1	30%	nt	6	3%	7%	4
Cc1ccc(S(=O)(=O)c2cn(CC(=O)Nc3ccc4c(c3)OCO4)c3ccccc3c2=O)cc1	nt	nt	nt	nt	1%	nt
CCCCn1cnc2c(oc3ccccc32)c1=O	?	69%	72*	-3%	24%	51*

Screening data: PubChem, National Center for Advancing Translational Sciences (NCATS)
